The values that follow come from PubChem BioAssay (NCI).

What all share (assay): NCI-60 one-dose screen, 48 h (100 = growth as untreated, 0 = no growth, -100 = all killed)
Details in all cases: 10 µM

The subject of experiment [1] is DU-145 prostate.
The test system of experiment [2] is K-562 leukemia.
Experiment [3] deals with MALME-3M melanoma.
Experiment [4] deals with MDA-MB-231 breast.
The test system of experiment [5] is SF-268 CNS.
The test system of experiment [6] is SF-295 CNS.
The test system of experiment [7] is SF-539 CNS.
Experiment [8] deals with UACC-257 melanoma.
For experiment [9], the system named is M14 melanoma.

Compounds without any hit were thinned out: in the full panel of roughly 83,000, 20% have a hit.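 96-well plates, one dose, 48 hours. Percent growth reported; active if below 10.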 A number with no mark means an inactive call. The source made the active and inactive calls.

As to `Cc1ccc(-c2nc(Nc3ccc(C)c(S(N)(=O)=O)c3)c3ccccc3n2)cc1`, the growth was 35% in experiment [1]; 5.02% (active) in [2]; 92.4% in experiment [3]; 96.5% in [4]; 96.1% in [5]; 85.2% in experiment [6]. Moreover, the growth in experiment [7] was -31.3% (active); in [8] it was 104%; in experiment [9], 63.2%.

For `CCOC(=O)C1=C(N)N(c2ccc(C)cc2)C2=C(C(=O)CC(C)(C)C2)C1c1ccccc1OC` (configuration not stated), the growth was 107% in [1]; 98.4% in [2]; 93.4% in experiment [3]; 95.5% in experiment [4]; 100% in experiment [5]; 91% in experiment [6]. Moreover, the growth in experiment [7] was 101%; in [8], 104%; in experiment [9], 112%.

Take `CC1(c2ccccc2)NC(=O)N(CC(=O)Nc2ccc(C(=O)/C=C/C=C/c3ccccc3)cc2)C1=O` (configuration not stated): the growth in experiment [1] is 61.3%; in experiment [2], 14.8%; in experiment [3], 81.3%; in [4], 63.1%; in [5], 57.1%; in experiment [6], 5.15% (active). Further, the growth was 20.5% in experiment [7], 63.6% in experiment [8] and 59.3% in experiment [9].

Regarding `Brc1ccc(N/N=C/c2c[nH]c3ccccc23)nc1`, the growth in experiment [1] is 37.7%; in experiment [2], 11.7%; in experiment [3] it was 64.1%; in experiment [4] it was -26% (active); in experiment [5], 21.4%; in experiment [6], 25.3%. In addition, the results for the growth in experiment [7], in experiment [8] and in experiment [9] were 21%, 70.8% and 14.3%, respectively.

With `O=C(CSc1nnc(-c2c[nH]c3ccccc23)n1-c1ccccc1)Nc1ccc(C(=O)/C=C/c2ccc(Br)cc2)cc1`, the growth in [1] was 96.4%; in experiment [2], 69.1%; in experiment [3], 98.5%; in experiment [4], 87.8%; in [5] it was 67%; in experiment [6], 74.8%. The growth is 80.5% in experiment [7], 109% in experiment [8] and 102% in experiment [9].

Consider `Cc1ccc(C(=O)N/C(=C2/OCCN2C)[P+](c2ccccc2)(c2ccccc2)c2ccccc2)cc1`, for which the growth in experiment [1] was 84.9%; in [2] it was 50.4%; in experiment [3] it was 63.6%; in experiment [4], 65.6%; in experiment [5], 92.7%; in experiment [6], 87.3%. Moreover, the growth in experiment [7] is 91.4%; in experiment [8], 49.6%; in experiment [9], 82.9%.

On to `[2H]C([2H])([2H])Oc1ccc2ncc(C#Cc3cncc(C(=O)Nc4ccc(CN5CCN(C)CC5)c(C(F)(F)F)c4)c3)n2n1`, for which the growth was -98.8% (active) in [1]; 1.31% (active) in [2]; -81.1% (active) in experiment [3]; -90.5% (active) in [4]; -42.8% (active) in [5]; -77% (active) in [6]. Moreover, the growth in experiment [7] was -90.2% (active); in [8], -65.9% (active); in [9], -61.9% (active).

As for `CN1C(=O)N(C)C2SC(N/N=C/c3ccc(F)cc3)=NC21` (configuration not stated), the growth is 76.3% in experiment [1]; 15% in [2]; 40.1% in experiment [3]; 38.7% in experiment [4]; 52.1% in experiment [5]; 30.8% in [6]. For the same compound, the values for the growth in experiment [7], in [8] and in experiment [9] were 29.3%, 67.7% and 23.8%, respectively.

`CC(=O)C1=C(C)NC(SCC(=O)Nc2ccc(S(=O)(=O)Nc3cc(C)on3)cc2)=NC1c1ccccc1` (configuration not stated): the growth is 109% in [1]; 104% in experiment [2]; 100% in [3]; 110% in experiment [4]; 107% in experiment [5]; 106% in experiment [6]. For the same compound, the growth in experiment [7] was 101%; in experiment [8], 103%; in experiment [9] it was 108%.

As to `Nc1cc(-c2cccc(C(=O)NCc3ccc4c(c3)OCO4)c2)ccn1`, the growth in experiment [1] is 101%; in [2] it was 74.4%; in experiment [3], 99.3%; in experiment [4], 102%; in experiment [5], 91.5%; in experiment [6], 90.7%. The growth in [7] is 93%; in experiment [8], 106%; in experiment [9], 108%.

Turning to `O=C(Cc1ccc2c(c1)CN(C1CCC(=O)NC1=O)C2=O)NCc1cccc2ccccc12` (configuration not stated), the growth in [1] is -7% (active); in [2], 8.3% (active); in experiment [3], -72.2% (active); in experiment [4], -47.5% (active); in [5], -8.53% (active); in [6] it was -8.76% (active). The growth in experiment [7] was -23.3% (active); in experiment [8] it was 32.5%; in experiment [9] it was -70.8% (active).

In the case of `COc1ccc2ncc(C#Cc3cncc(C(=O)Nc4ccc(CN5CCN(C)CC5)c(C(F)(F)F)c4)c3)n2n1`, the growth is -100% (active) in experiment [1]; -9.3% (active) in [2]; -93.6% (active) in [3]; -95.8% (active) in experiment [4]; -64.5% (active) in experiment [5]; -97.5% (active) in experiment [6]. In addition, the growth was -100% (active) in experiment [7], -62.2% (active) in [8] and -80.2% (active) in experiment [9].

Regarding `N#Cc1ccc(-c2nn(-c3ccc(C(=O)O)cc3)cc2CNc2cc(Cl)cc(Cl)c2)cc1`, the growth in [1] was 65.4%; in experiment [2], 43.7%; in [3], 80.1%; in experiment [4], 80.2%; in [5], 53.3%; in experiment [6], 38.4%. The values for the growth in experiment [7], in [8] and in experiment [9] were 30.6%, 60.2% and 34.5%, respectively.

`Cc1ccc2nc(COc3ccc(C(=O)NNC(=S)NCCc4ccccc4)cc3)[nH]c2c1`: the growth in [1] is 98.9%; in experiment [2], 85.7%; in experiment [3], 64.8%; in [4] it was 29.6%; in [5] it was 33.6%; in experiment [6] it was 79.3%. In addition, the figures for the growth in [7], in [8] and in [9] were -1.98% (active), 103% and 106%, respectively.

As to `N#Cc1ccc(-c2nn(-c3ccc(C(=O)O)cc3)cc2CNc2ccc(Oc3ccccc3)cc2)cc1`, the growth is 65.4% in experiment [1]; 42.7% in [2]; 93.9% in experiment [3]; 72.5% in experiment [4]; 50.1% in experiment [5]; 49.3% in [6]. Also, the growth is 38.9% in [7], 56.1% in experiment [8] and 34.9% in [9].

As for `Cc1ccc(-c2nc(Nc3ccc(S(N)(=O)=O)cc3)c3ccccc3n2)cc1`, the growth in experiment [1] is 56.6%; in experiment [2] it was 6.36% (active); in [3], 98.8%; in experiment [4] it was 22.6%; in experiment [5] it was 52.1%; in experiment [6], 24.2%. In addition, the growth in [7] is 37%; in experiment [8] it was 93.9%; in [9], 22.9%.

On to `COc1ccc(-c2ccc(SCC(=O)Nc3ccc(C#N)cc3)nn2)cc1`, for which the growth is 105% in [1]; 90% in experiment [2]; 78.6% in [3]; 85.4% in experiment [4]; 99.1% in experiment [5]; 81.3% in experiment [6]. The growth in experiment [7] is 71%; in experiment [8] it was 98.9%; in [9], 93%.

On to `Cc1ccc2nc(COc3ccc(C(=O)NNC(=S)NC(=O)c4ccccc4)cc3)[nH]c2c1`, for which the growth is 64.7% in experiment [1]; 21.8% in [2]; 80.9% in experiment [3]; 71.5% in [4]; 55.2% in experiment [5]; 25.3% in [6]. For the same compound, the growth in experiment [7] was 41.9%; in experiment [8], 83.4%; in experiment [9], 65.2%.

Consider `Cc1noc2c(Cc3ccc([N+](=O)[O-])cc3)nn(CC(=O)N/N=C/c3ccc(Br)cc3)c(=O)c12`, for which the growth in experiment [1] was 74.9%; in experiment [2] it was 88.7%; in [3] it was 66%; in experiment [4] it was 46.4%; in [5] it was 72.1%; in experiment [6], 89.5%. For the same compound, the results for the growth in experiment [7], in experiment [8] and in experiment [9] were 26.1%, 106% and 93.4%, respectively.

Regarding `CCOc1ccc(/C=N/NC(=O)Cn2nc(Cc3ccccc3)c3onc(C)c3c2=O)cc1`, the growth in experiment [1] was 30.6%; in experiment [2], 75%; in experiment [3], -11.8% (active); in [4] it was 9.5% (active); in experiment [5] it was -9.54% (active); in experiment [6] it was 10.8%. The growth is -47.2% (active) in experiment [7], 66.2% in experiment [8] and 57.6% in [9].

In the case of `COc1cnc2c(c1)C(=O)c1c-2n(CCCNCCO)c(=O)c2cc(OC)c(OC)cc12`, the growth in experiment [1] was 15.6%; in experiment [2], 26.8%; in experiment [3], 49%; in experiment [4], 19.2%; in [5], 44%; in [6] it was 6.94% (active). Also, the values for the growth in experiment [7], in experiment [8] and in experiment [9] were -52.7% (active), 68.3% and 23.1%, respectively.

As to `O=C1CCC(N2Cc3c(NCc4ccc(-c5ccccc5)cc4)cccc3C2=O)C(=O)N1` (configuration not stated), the growth in experiment [1] is 85%; in experiment [2] it was 72.4%; in experiment [3], 15.2%; in experiment [4] it was 22.2%; in experiment [5], 68.1%; in [6] it was 81.9%. Also, the figures for the growth in experiment [7], in [8] and in experiment [9] were 58.4%, 103% and 75.4%, respectively.

For the compound `O=c1c2ccccc2nc(COc2ccccc2)n1/N=C/c1ccc(N2CCCC2)cc1`, the growth in experiment [1] is 94.7%; in [2], 73.4%; in experiment [3] it was 115%; in experiment [4] it was 89.2%; in experiment [5] it was 115%; in [6] it was 94.2%. Moreover, the figures for the growth in [7], in experiment [8] and in [9] were 93.6%, 108% and 101%, respectively.

Take `Oc1ccc(/C=C2\CCCc3cc4ccc(O)cc4[o+]c32)c(O)c1`: the growth in experiment [1] was 8.58% (active); in experiment [2], 41.5%; in [3], 45.1%; in [4], -27.4% (active); in experiment [5], 69.6%; in experiment [6] it was 90.1%. Moreover, the growth was -15% (active) in experiment [7], 69% in experiment [8] and 43.2% in experiment [9].

Regarding `CN1CCN(Cc2ccc(NC(=O)c3cncc(C#Cc4cnc5ccc(N[C@H]6CCOC6)nn45)c3)cc2C(F)(F)F)CC1`, the growth in experiment [1] is -99.9% (active); in experiment [2], 0.651% (active); in [3] it was -97.3% (active); in experiment [4] it was -92.4% (active); in [5], -74.5% (active); in experiment [6] it was -98.4% (active). In addition, the growth in experiment [7] was -99.7% (active); in [8], -84.1% (active); in [9], -82% (active).

On to `O=c1[nH]c2ccc(Cl)cc2cc1CSc1ccc(Nc2nccc(-c3ccc4ccccc4c3)n2)cc1`, for which the growth in experiment [1] was 38.3%; in [2], 85.7%; in [3], 20%; in [4] it was 55.2%; in experiment [5] it was 68%; in experiment [6], 111%. Moreover, the growth in [7] is 94.1%; in [8], 112%; in experiment [9], 88.4%.

`CCOC(=O)C1=C(N)N(c2ccccc2)C2=C(C(=O)CC(C)(C)C2)C1c1ccc(Cl)cc1` (configuration not stated): the growth in experiment [1] was 58.3%; in experiment [2], 18.3%; in experiment [3], 15.9%; in [4], 53%; in [5], 58%; in experiment [6], 21.3%. Moreover, the growth in experiment [7] was 36.2%; in experiment [8] it was 28%; in [9] it was 28.2%.

In the case of `O=C(Nc1cccc([N+](=O)[O-])c1)Nc1cccc([N+](=O)[O-])c1`, the growth in experiment [1] was 82%; in experiment [2] it was 57.6%; in experiment [3] it was 98.6%; in [4], 87.5%; in experiment [5] it was 79.9%; in experiment [6] it was 76.3%. The figures for the growth in experiment [7], in experiment [8] and in experiment [9] were 93%, 93.2% and 87.2%, respectively.
